# Test results published in the supplement of paper PMC10338343.
# ± gives the standard deviation.
# Experiments:
# [1] = system: MILI (PIWIL2) piRISC loaded with L1MC piRNA (26 nt); test: pre-steady-state target cleavage rate (min^-1); guide: L1MC piRNA 5'p-UAACUAAAUACUAUGCAAGCUGUAGG; higher = faster piRNA-guided slicing of the target
# Procedure, shortened: (§1)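 With or without 500 nM GTSF1 partner protein, 1 nM active affinity-purified piRISC carrying one synthetic guide was mixed with 0.1 nM transcribed, DNA-blocked target RNA library in HEPES–potassium acetate buffer at 33 °C for 0–8 or 0–960 min. Uncleaved targets were sequenced and normalised to depth and to weakly complementary targets, three trials were pooled, and k3 was capped at 0.0001 min^-1. The pre-steady-state cleavage rate came from a burst-and-steady-state fit.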
# [2] = system: EfPiwi piRISC loaded with L1MC piRNA (26 nt); test: pre-steady-state target cleavage rate (min^-1); auxiliary factor: 500 nM Ephydatia muelleri Gtsf1; guide: L1MC piRNA 5'p-UAACUAAAUACUAUGCAAGCUGUAGG; MIWI and MILI are mouse PIWI proteins and EfPiwi is from a freshwater sponge; tags in brackets are library labels; higher = faster piRNA-guided slicing of the target
# Procedure, shortened: as §1
# [3] = auxiliary factor: 500 nM mouse GTSF1
# [4] = auxiliary factor: none (no GTSF1)
Sequence,"pre-steady-state target cleavage rate [1, 3]","pre-steady-state target cleavage rate [1, 4]",pre-steady-state target cleavage rate [2]
UCCUGGAUGUCCUUGCAUAGUAUUUAGUUUA,0.104 ± 0.015,0.00891 ± 0.0035,0.00634 ± 0.003
UCCUGGUACAGCAUGCAUAGUUUUUAGUUA,0.038 ± 0.015,0.00749 ± 0.0033,0.0046 ± 0.0027
UCCUGGUAGAGCAUGCAUAGUAUUUAGUUA,0.196 ± 0.018,0.0109 ± 0.0033,0.0134 ± 0.004
UCCUGCUACAGCUUGCAGAGUAUUUAGUUA,0.27 ± 0.028,0.00514 ± 0.002,0.006 ± 0.0022
UCCUGGAUGUCGUUGCAUAGUCAUUUAGUUA,0.00441 ± 0.0039,0.00434 ± 0.0028,
UCCUGGAACAGCUUGGAUUGUAUUUAGUUA,0.0767 ± 0.011,0.00295 ± 0.0026,
UCCUGGAUGUCGUUGCAUAGUACUUUAGUUA,0.0156 ± 0.0059,0.00645 ± 0.0028,
UCCUCCUACAGGUUGCUUAGUAUUUAGUUA,0.237 ± 0.011,0.00975 ± 0.0027,0.0231 ± 0.0065
UCCUGGAUGAGGUUGGAUAGUAUUUAGUUA,0.132 ± 0.021,0.00824 ± 0.0025,
UCCUGGAUGAGCUUGCAAUGUAUUUAGUUA,0.0269 ± 0.0097,0.00445 ± 0.0026,
UCCUGGAUGUGGUUGCAUAGUAAUUAGUUA,0.162 ± 0.034,0.00751 ± 0.0032,0.00754 ± 0.0039
UCCUGGAUGUCCUUGGAUAGUAUUUAGUUA,0.153 ± 0.021,0.00762 ± 0.0021,
UCCUGGAUGUCCUUGCGUAGUAUUUAGUUA,0.0231 ± 0.0068,0.0122 ± 0.0025,
UCCUCCUACAGCUUCCUUAGUAUUUAGUUA,0.216 ± 0.025,0.00443 ± 0.002,0.00472 ± 0.0022
UCCUCCGUACAGCUUGCAUAGUAUUUAGUUA,0.272 ± 0.014,0.0094 ± 0.0023,0.0578 ± 0.018
UCCUGGUACAGCUUGGAUAGUAUAUAGUUA,0.316 ± 0.065,0.0066 ± 0.0032,0.00702 ± 0.0025
UCCUGCUACUGCUUGCAUAGUAUUAAGUUA,0.151 ± 0.02,0.00322 ± 0.0028,0.00584 ± 0.0021
UCCUCCUACAGCUUGCAUAGUGAUUUAGUUA,0.0192 ± 0.0061,0.00528 ± 0.0024,0.00415 ± 0.0025
UCCUGGAUGAGCUUGCUUAGUAUUUAGUAA,0.155 ± 0.022,0.00595 ± 0.0027,0.00265 ± 0.0025
UCCUGGUACAGCUUGCAAAGUAAUUAGUUA,0.207 ± 0.03,0.00414 ± 0.0027,0.00305 ± 0.0021
UCCUGGAACAGCUUGCUUAGUAUAUAGUUA,0.241 ± 0.02,0.00532 ± 0.0022,0.0104 ± 0.0048
UCCUCCUACAGUUUGCAUAGUAUUUAGUUA,0.299 ± 0.013,0.00895 ± 0.0021,0.0845 ± 0.021
UCCUCCUUCAGCUUGCAUUGUAUUUAGUUA,0.226 ± 0.019,0.00662 ± 0.002,0.0307 ± 0.0077
UCCUCCUACAUCUUGCAUAGUAUUUAGUUA,0.277 ± 0.02,0.00791 ± 0.0022,0.0662 ± 0.02
UCCUGGAACAGCUUCGCAUAGUAUUUAGUUA,0.237 ± 0.016,0.00647 ± 0.0022,0.0367 ± 0.008
UCCUCCUACAGGUUGCAUAGUAAUUAGUUA,0.205 ± 0.018,0.00589 ± 0.0017,0.0115 ± 0.0031

Sequence,"pre-steady-state target cleavage rate [1, 3]","pre-steady-state target cleavage rate [1, 4]",pre-steady-state target cleavage rate [2]
UCCUCCUUGUGCUUGCAUAGUAUUUAGUAA,0.147 ± 0.021,0.0033 ± 0.0024,0.00675 ± 0.0029
UCCUGGAACAGAUUGCAUAGUAUUUAGUUA,0.284 ± 0.012,0.0113 ± 0.0023,0.0572 ± 0.014
UCCUGCUACACCUUGCAUAGUAUUUAGUAA,0.192 ± 0.035,0.00445 ± 0.0026,0.00559 ± 0.0032
UCCUCCUACACCUAGCAUAGUAUUUAGUUA,0.205 ± 0.027,0.0056 ± 0.0018,0.00718 ± 0.0027
UCCUGGAUGUGCUUGCACAGUAUUUAGUUA,0.13 ± 0.01,0.00631 ± 0.0022,0.00686 ± 0.0028
UCCUGGAUGUCGAUGUAUAGUAUUUAGUUA,0.0919 ± 0.011,0.0069 ± 0.002,0.00398 ± 0.003
UCCUGGAACAGCUUGCAUAGUGUUUAGUUA,0.146 ± 0.018,0.00335 ± 0.0028,0.0084 ± 0.0024
UCCUCCUACACCUUGCAUAGUAUUUAGUUA,0.237 ± 0.025,0.0085 ± 0.0022,0.0762 ± 0.025
UCCUGGAACGCUUGCAUAGUAUUUAGUUA,0.239 ± 0.015,0.00644 ± 0.0019,0.0259 ± 0.0076
UCCUCCUACAGCUUGCAUAGUAUUUACUUA,0.206 ± 0.039,0.00429 ± 0.0025,0.0042 ± 0.0034
UCCUGGAACAGCUCUGCAUAGUAUUUAGUUA,0.268 ± 0.012,0.00871 ± 0.0031,0.0165 ± 0.005
UCCUCGUACAGCAUGCAUAGUAUUUAGUUA,0.262 ± 0.015,0.0102 ± 0.0022,0.0515 ± 0.013
UCCUGGAACUGCUUGCAUAGUAUAUAGUUA,0.128 ± 0.021,0.00491 ± 0.0025,0.0584 ± 0.021
UCCUGCUUGAGCUUGCAUAGUAUUUAGUAA,0.172 ± 0.021,0.00365 ± 0.0027,0.00772 ± 0.0023
UCCUCCUACAGCUUGCAUAGUAUUUCGUUA,0.243 ± 0.043,0.0033 ± 0.0031,0.00416 ± 0.0023
UCCUGCUACAGCUUGCAUAGUAUUCAGUUA,0.244 ± 0.038,0.00294 ± 0.0021,0.00508 ± 0.0017
UCCUGGAUGUCGAUUGCAUAGUAUUUAGUUA,0.09 ± 0.012,0.00748 ± 0.0024,0.00712 ± 0.0027
UCCUGGUACAGCUUGCAUAGUAUGUUAGUUA,0.184 ± 0.03,0.00462 ± 0.0027,0.00488 ± 0.0028
UCCUGGAUCAGCUUGGAAAGUAUUUAGUUA,0.0767 ± 0.01,0.00552 ± 0.0021,0.00365 ± 0.0033
UCCUGGAACAGGAUGCAUAGUAUUUAGUAA,0.221 ± 0.021,0.00369 ± 0.0022,0.0055 ± 0.0028
UCCUGUUACAGCUUGCAUAGUAUUUAGUUA,0.328 ± 0.018,0.0102 ± 0.0034,0.231 ± 0.07
UCCUCCUACAGCAUGCAUAGUAUUUUGUUA,0.143 ± 0.02,0.00296 ± 0.0027,0.00297 ± 0.0021
UCCUGCUACAGCUUGCAUAGUAUCUAGUUA,0.265 ± 0.033,0.00553 ± 0.0025,0.00723 ± 0.0019
UCCUCCUACUGCUUGCAUAGUAUAUAGUUA,0.179 ± 0.021,0.00372 ± 0.0022,0.0123 ± 0.0054
UCCUGGAUGAGCAUGCAUAGUAUAUAGUUA,0.213 ± 0.022,0.00752 ± 0.0029,0.00333 ± 0.0032
UCCUCCAUGAGCUUGCAUAGUAUUUAGUAA,0.169 ± 0.018,0.00406 ± 0.0021,0.00588 ± 0.0024
